In PubChem BioAssay AID686978 (National Center for Advancing Translational Sciences (NCATS), 2013):
In all, about 420,000 compounds went through this assay and about 64,000 (15%) were called active. Roughly 27% stayed inconclusive and do not appear here. Not all results are given here. Unmarked numbers belong to inactive results. The call rests on the fitted dose curve; in most records, active means well fitted inhibition curve with a large enough effect; inconclusive means small, poorly fitted or top-dose-only effect; inactive means flat fitted curve, though single readings scatter.

Assay: qHTS for Inhibitors of human tyrosyl-DNA phosphodiesterase 1 (TDP1): qHTS in cells in absence of CPT; further: nearly all actives have a fitted effect of over 55% in size
Details: DT40 Tdp1-/- hTDP1 cells, no CPT, ATP luminescence, 48 h; activity change, negative = growth inhibition: at 46.2 µM (top of the series)
Summary of the method: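 Seeded 400 DT40-hTDP1 cells/well (vehicle DMSO, no 20 nM CPT); pinned compounds; ≥48 hr at 37 °C; CellTiter-Glo luminescence as viability measure.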
On the % scale 0 is the no-effect control and ±100 the full control effect; potency means the concentration at half of the fitted maximal effect.

Row | Compound | activity change, negative = growth inhibition | Potency
1 | COc1cc(CC(=O)Nc2nc(-c3ccc(F)c(F)c3)cs2)cc(OC)c1OC | – | 5.8 µM (active)
2 | CCN1C(=O)N[C@@H](c2ccccc2)[C@H](C(C)=O)[C@H]1C | -1.65% | –
3 | CC(C)Cn1cc(-c2cncc3nccn23)cn1 | -11.4% | –
4 | C=CCn1c(=S)[nH]c2nc3c(cc2c1=O)COC(C)(C)C3 | -16.9% | –
5 | O=c1cc(CN2CCN(S(=O)(=O)/C=C/c3ccccc3)CC2)c2ccc(O)cc2o1 | – | 20.6 µM (active)
6 | CCOC(=O)c1[nH]c2ccccc2c1N=C(C)N(CC)CC | -10.8% | –
7 | CCOc1cccc(C(=O)Nc2cccnc2)c1 | -13% | –
8 | COc1ccc(-c2noc(CSc3ccc(C)cc3)n2)cc1 | -33.9% | –
9 | COc1cc(OC)cc(-c2nnc(SCC(=O)Nc3ccc(C(=O)O)cc3)s2)c1 | -25.9% | –
10 | CCCCc1nc(NCCN)c(C#N)c2c1CSC(C)(C)C2 | – | 20.6 µM (active)
11 | COc1ccc(NC(=O)CNc2cc(S(=O)(=O)N3CCOCC3)ccc2N2CCOCC2)c(OC)c1 | 2.99% | –
12 | CCCn1c(N)c(N(CCOC)C(=O)C2CCCC2)c(=O)[nH]c1=O | 15.2% | –
13 | CCCCNc1nc2c(c(=O)n(C)c(=O)n2C)n1Cc1cccc(OC)c1 | – | 1.84 µM (active)
14 | COc1ccc(C/C(C)=N/NC(=O)c2cc(C)oc2C)cc1 | -17.1% | –
15 | COc1cc(C(=O)Nc2cc(C(F)(F)F)ccc2-n2cncn2)cc(OC)c1OC | -28.2% | –
16 | CS(=O)(=O)N(CC(=O)N1CCCCCC1)c1cccc(Cl)c1Cl | -28.3% | –
17 | CC1(C)Cc2c(cnn2-c2cccc(F)c2)C(NC(=O)c2cc[n+]([O-])cc2)C1 (stereo not drawn) | -4.77% | –
18 | CC1(C(=O)NS(=O)(=O)Cc2cccc(Cl)c2)CCN1C(=O)Cc1ccc(Cl)cc1Cl (stereo not drawn) | -1.96% | –
19 | COc1cc(NS(=O)(=O)c2ccc(N/C=C(\C=O)c3nc4cc(Cl)ccc4o3)cc2)nc(OC)n1 | -5.39% | –
20 | CCCCc1nn2c(=O)cc(COC(=O)c3cccc(NC(=O)COc4ccccc4)c3)nc2s1 | -10.2% | –
21 | C=CCc1ccccc1OCC(=O)N/N=C/c1ccccc1OCC | -40.8% | –
22 | O=C(NCc1csc(-c2cccs2)n1)C1CC1 | -6.41% | –
23 | CSc1n[nH]c(-c2ccco2)n1 | -7.2% | –
24 | COc1ccc(S(=O)(=O)N2CCN(C(=O)N(C)C)C2C)cc1 (stereo not drawn) | -7.79% | –
25 | O=C(COc1ccccc1)NCCc1nc2ccccc2[nH]1 | 0.1% | –
26 | CCc1cccc(C)c1NS(=O)(=O)c1ccc(-c2cc(C)no2)s1 | – | 0.517 µM (active)
27 | Cc1cc(Cl)c(S(=O)(=O)NCC2CCCO2)cc1OCC(N)=O (stereo not drawn) | 9.13% | –
28 | COc1cn(CC(=O)Nc2cccc(C)c2C)c(CN2CCCCC2)cc1=O | -0.619% | –
